Data taken from PubChem BioAssay.

experiment: E. coli acrAB mutant growth effects, primary screen, E. coli filamentation inducers, strain DRC39, OD650, 24 h (AID 1178); settings: higher = more signal, called active from +8 up or from −8 down;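 further: growth measured as culture turbidity by optical density at 650 nm; test concentration not given here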

z-score, inactive:
O=C1O[C@@H](c2ccccc2)[C@@H](c2ccccc2)N2[C@@H](c3ccc(O)cc3)[C@]3(C(=O)Nc4ccc(C#CCCO)cc43)[C@@H](C(=O)Nc3nc4ccccc4s3)[C@H]12 -0.0791
C=CCOC(=O)[C@@H]1[C@H]2C(=O)O[C@H](c3ccccc3)[C@H](c3ccccc3)N2[C@H](c2ccc(OCCOC(=O)[C@H]3C[C@H]4C(=O)N[C@@H](CCCCN(C)C)C(=O)N4[C@H]3c3cccc(OCCO)c3)cc2)[C@@]12C(=O)Nc1ccc(I)cc12 -0.0783
Cc1c(NC(=O)/C(C#N)=C/C=C/c2ccc(N(C)C)cc2)c(=O)n(-c2ccccc2)n1C 1.78
O=C1C2C=CC(C(O)c3cc(C(F)(F)F)cc(C(F)(F)F)c3)N(Nc3ccc([N+](=O)[O-])cc3)C2C(=O)N1c1ccccc1 (centres undefined) -2.26
O=C1NC(=O)C2C1C=CC(C(O)c1cc(C(F)(F)F)cc(C(F)(F)F)c1)N2Nc1ccc(Cl)cc1Cl (centres undefined) -1.14
CO[C@H]1O[C@H](CO)[C@@H](OC(=O)Nc2ccccc2-c2ccccc2)[C@H](OC(=O)Nc2ccc3c(c2)OCO3)[C@@H]1OC(=O)Nc1ccc2c(c1)OCO2 0.999
Cc1ccc(F)cc1S(=O)(=O)N[C@@H]1CCN(Cc2ccc(Oc3ccccc3)cc2)C1 -5.2
CCOC(=O)C1=CC[C@@H](c2ccccc2)N(S(=O)(=O)c2ccc(C)cc2)C1 -0.866
Cc1ccc(S[C@]2(C(=O)NCC(F)(F)F)CC(=O)N(Cc3ccccc3)[C@@H]2c2ccc(CO)cc2)cc1 0.163
